A short description of experiment [1]: qHTS assay to identify small molecule agonists of the estrogen receptor alpha (ER-alpha) signaling pathway in the presence of an antagonist - cell viability counter screen (AID 1259386).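 Also: series mostly up to about 92 µM; cells exposed to compounds for 22 h at 37 °C before the viability read; nearly all actives have a fitted effect of over 30% in size.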 An outline of the steps:
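ICI-182,780 at 10.0nM final accompanies the compound titration (15 concentrations, 22hr, 37C) on VM7Luc4E2 cells. The CellTiter-Fluor fluorescence readout runs in the same wells as the luciferase assay.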
(In qHTS, concentration-response curves come from the screen itself.)

Experiment [2] addresses Progesterone receptor (Homo sapiens) (UniProt P06401). Description: qHTS assay to identify small molecule agonists of the progesterone receptor (PR) signaling pathway (AID 1346784; calls by dose curve; also: nearly all actives have a fitted effect of over 30% in size). The procedure, abridged:
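Beta-lactamase reporter read-out: after 16 hr compound treatment at 37C and a further 2 hr at room temperature with LiveBLAzer B/G FRET substrate, fluorescence was measured in PR-UAS-bla HEK 293T cells grown in 2% charcoal-stripped serum.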

Experiment [3] is described as follows: qHTS assay to identify small molecule agonists of the progesterone receptor (PR) signaling pathway - cell viability counter screen (AID 1346799; calls by dose curve; also: nearly all actives have a fitted effect of over 45% in size). The procedure, abridged:
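Luminescence from CellTiter-Glo, added after the beta-lactamase FRET read in the same wells, gave cytotoxicity in PR-UAS-bla HEK293T cells treated with compounds for 16 hr at 37C.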

Experiment [4] in a line: qHTS assay to identify small molecule antagonists of the TGF-beta/Smad signaling pathway - cell viability counter screen (AID 1346824). Also: nearly all actives have a fitted effect of over 50% in size. The procedure, abridged: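 SBE-bla HEK 293T cells, incubated overnight, then compound plus 0.25 ng/mL TGF-beta1 (stock added) for 5 hr at 37 C. Viability was read in the same wells by CellTiter-Glo luminescence after 30 min at room temperature.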

Experiment [5] in a line: qHTS assay to identify small molecule agonists of the TGF-beta/Smad signaling pathway - cell viability counter screen (AID 1346829). Also: top concentration of the series differs between compounds; nearly all actives have a fitted effect of over 45% in size. The procedure, abridged:
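Here the cytotoxicity of library compounds is measured in SBE-bla HEK 293T cells treated for 5 hr, using CellTiter-Glo added to wells already read for the beta-lactamase reporter.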

A short description of experiment [6]: qHTS assay to identify small molecule agonists of the TGF-beta/Smad signaling pathway (AID 1346859; active = well fitted activation curve with a large enough effect in the signal ratio in the repeat runs, not every such curve was filed as active; the % refers to the signal ratio; also: series mostly up to about 77 µM). The procedure, abridged: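 SBE-bla HEK 293T, 4,000 cells/well, plated o/n; cpd in DMSO, 5 hr, 37 C/5% CO2; B/G FRET substrate 2 hr RT; ex 405, em 460/530 nm.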
Experiment [7] addresses Thyrotropin-releasing hormone receptor (Homo sapiens) (UniProt P34981). Description: qHTS assay to identify small molecule antagonists of the thyrotropin-releasing hormone receptor (TRHR) signaling pathway (AID 1346877; active = well fitted inhibition curve with a large enough effect in the repeat runs, not every such curve was filed as active; also: series mostly up to about 51 µM). The procedure, abridged:
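Screening used HEK293 cells engineered with TRHR, with a brief 5 min room-temperature compound exposure preceding addition of TRH to 1 nM. The read-out was kinetic calcium-dye fluorescence, concentration-response from 15 doses in triplicate.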

Experiment [8] has the same target. Description: qHTS assay to identify small molecule agonists of the thyrotropin-releasing hormone receptor (TRHR) signaling pathway (AID 1346891; calls by dose curve; also: series mostly up to about 58 µM). The procedure, abridged: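 Intracellular calcium rise, read as fluorescence every second for 3 min, served as the agonist signal in dye-loaded HEK293 cells expressing TRHR; each compound ran at 15 concentrations in triplicate.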

A short description of experiment [9]: Human pregnane X receptor (PXR) small molecule agonists, qHTS cell viability counter screen (AID 1346977). Also: nearly all actives have a fitted effect of over 50% in size. An outline of the steps:
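PXR-Luc HepG2, 2,000 cells/well, 5% charcoal-stripped FBS; 5hr settle; cpd 24hr, 37C/5% CO2; CellTiter-Fluor at 23hr, read 1hr later (fluorescence).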

The nature of experiment [10]: Caspase-3/7 induction in HepG2 cells by small molecules, qHTS assay (AID 1346978). Also: nearly all actives have a fitted effect of over 15% in size. An outline of the steps:
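Wild-type HepG2 cells, 2,000/well, settled 5 hr at 37 C and 5% CO2, then compound-treated for 17 hr; caspase-3/7 activity read by luminescent Caspase-Glo 3/7 after 30 min at room temperature.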

The nature of experiment [11]: Caspase-3/7 induction in CHO-K1 cells by small molecules, qHTS cell viability counter screen (AID 1346979). Also: nearly all actives have a fitted effect of over 35% in size. Also: potency is read from the fitted curve at half-maximal effect. The procedure, abridged: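 Cells (CHO-K1, wild type) are plated at 1,500 per well and incubated 5hr. Test compounds in DMSO are then pinned in, followed by 16hr at 37C and 5% CO2. Viability is read by CellTiter-Fluor fluorescence after 1hr.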
Experiment [12] is described as follows: Caspase-3/7 induction in CHO-K1 cells by small molecules, qHTS assay (AID 1346980). Also: nearly all actives have a fitted effect of over 15% in size. The procedure, abridged: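 Wild-type CHO-K1 cells exposed to compounds for 17hr at 37 C, 5% CO2. Caspase-3/7 activity then measured by Caspase-Glo 3/7 luminescence after 30min at room temperature.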
Experiment [13] in a line: Caspase-3/7 induction in HepG2 cells by small molecules, qHTS cell viability counter screen (AID 1346981). Also: nearly all actives have a fitted effect of over 30% in size. Also: potency is read from the fitted curve at half-maximal effect. An outline of the steps: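 Multiplexed with the caspase-3/7 assay: HepG2 cells, 16 hr compound treatment, CellTiter-Fluor viability detection by fluorescence.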
The target of experiment [14] is Acetylcholinesterase (Homo sapiens) (UniProt P22303). Description: Acetylcholinesterase (AChE) small molecule antagonists: colormetric cell-based qHTS assay (AID 1347395; calls by dose curve; also: nearly all actives have a fitted effect of over 30% in size; also: potency is read from the fitted curve at half-maximal effect). The procedure, abridged: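 Colorimetric read-out: DTNB detects thiocholine released when cellular AChE in SH-SY5Y cells hydrolyses acetylthiocholine. Cells attached overnight, received compound for 30 min at 37 C, then substrate mix for 90 min at 37 C.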

Experiment [15] addresses Nuclear receptor subfamily 1 group I member 2 (Homo sapiens) (UniProt O75469). Description: Human pregnane X receptor (PXR) small molecule agonists, qHTS assay (AID 1346982). Also: nearly all actives have a fitted effect of over 35% in size. Also: potency is read from the fitted curve at half-maximal effect. An outline of the steps:
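We seeded PXR-Luc HepG2 cells in assay medium containing 5% charcoal-stripped FBS, added compounds 5 hr later, incubated 24 hr, and read luminescence with ONE-Glo reagent.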

The target of experiment [16] is Progesterone receptor (Homo sapiens) (UniProt P06401). Description: qHTS assay to identify small molecule antagonists of the progesterone receptor (PR) signaling pathway (AID 1346795; active = well fitted inhibition curve with a large enough effect in the signal ratio in the repeat runs, not every such curve was filed as active; the % refers to the signal ratio). An outline of the steps: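 Read-out is fluorescence from the LiveBLAzer B/G FRET substrate, cleaved by a UAS-controlled beta-lactamase in PR-UAS-bla HEK293T cells after 16 hr exposure to compound plus 1 nM promegestone (final), followed by 2 hr at room temperature.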

Experiment [17] is described as follows: qHTS assay to identify small molecule antagonists of the progesterone receptor (PR) signaling pathway - cell viability counter screen (AID 1346798).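 Also: HEK293T PR-UAS-bla cells stimulated with the agonist R5020; series mostly up to about 92 µM; nearly all actives have a fitted effect of over 50% in size.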 The procedure, abridged:
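HEK293T PR-UAS-bla, 2% charcoal-stripped FBS; 4 hr pre-plate; cpd + R5020, 16 h 37C; LiveBLAzer read first; then CellTiter-Glo 30 min RT, luminescence.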

Experiment [18] has as its target Nuclear receptor subfamily 1 group I member 2 (Rattus norvegicus) (UniProt Q9R1A7). Description: Rat pregnane X receptor (rPXR) activation by small molecules, qHTS assay (AID 1346983). Also: nearly all actives have a fitted effect of over 20% in size. The following applies: rPXR luciferase reporter cells, One-Glo luminescence, 24 h; hits give high values. An outline of the steps:
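Cell-based rPXR activation assay: rPXR cells, 2,000 per well, rested 5hr at 37 C, then exposed to compounds in DMSO for 24 hr at 37 C. Luciferase activity read by One-Glo luminescence after 30 min at room temperature.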

Experiment [19] addresses Nuclear receptor subfamily 1 group I member 2 (Homo sapiens) (UniProt O75469). Description: CYP3A4 induction through human pregnane X receptor (PXR) by small molecules, qHTS assay (AID 1346984). Also: nearly all actives have a fitted effect of over 40% in size. The procedure, abridged:
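qHTS, concentration-response format: HepG2 DPX-2 line, PXR/CYP3A4-luc. Exposure 24 h, 37C. Substrate Luciferin-IPA 3uM final, 3 h. Detection One-Glo, 30 min RT.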

Experiment [20] shares this target. Description: Human pregnane X receptor (PXR) activation by small molecules, qHTS assay (AID 1346985). Also: nearly all actives have a fitted effect of over 40% in size. An outline of the steps: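 DPX-2 cells (HepG2 co-transfected with a PXR response element and a CYP3A4-promoter luciferase construct) were seeded at 2,000 per well, rested 5 hr at 37C, then exposed to DMSO-dissolved compounds for 24 hr. Activation was read as luciferase luminescence.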

Molecules are shown by their SMILES. Values without a mark were called inactive. Inconclusive results are not listed. Calls of active or inactive are those of the source. Unless noted, calls follow the shape of the dose curve; as a rule, active = well fitted curve in the direction sought with a large enough effect in the repeat runs; inconclusive = weak or mixed curves; inactive = no such curve, though single readings can be large; an effect the other way counts as inactive or inconclusive.
% is scaled to controls: 0 for no effect and ±100 for the full control effect.

Chain of Progesterone receptor (Homo sapiens) (P06401 whole entry, looked up): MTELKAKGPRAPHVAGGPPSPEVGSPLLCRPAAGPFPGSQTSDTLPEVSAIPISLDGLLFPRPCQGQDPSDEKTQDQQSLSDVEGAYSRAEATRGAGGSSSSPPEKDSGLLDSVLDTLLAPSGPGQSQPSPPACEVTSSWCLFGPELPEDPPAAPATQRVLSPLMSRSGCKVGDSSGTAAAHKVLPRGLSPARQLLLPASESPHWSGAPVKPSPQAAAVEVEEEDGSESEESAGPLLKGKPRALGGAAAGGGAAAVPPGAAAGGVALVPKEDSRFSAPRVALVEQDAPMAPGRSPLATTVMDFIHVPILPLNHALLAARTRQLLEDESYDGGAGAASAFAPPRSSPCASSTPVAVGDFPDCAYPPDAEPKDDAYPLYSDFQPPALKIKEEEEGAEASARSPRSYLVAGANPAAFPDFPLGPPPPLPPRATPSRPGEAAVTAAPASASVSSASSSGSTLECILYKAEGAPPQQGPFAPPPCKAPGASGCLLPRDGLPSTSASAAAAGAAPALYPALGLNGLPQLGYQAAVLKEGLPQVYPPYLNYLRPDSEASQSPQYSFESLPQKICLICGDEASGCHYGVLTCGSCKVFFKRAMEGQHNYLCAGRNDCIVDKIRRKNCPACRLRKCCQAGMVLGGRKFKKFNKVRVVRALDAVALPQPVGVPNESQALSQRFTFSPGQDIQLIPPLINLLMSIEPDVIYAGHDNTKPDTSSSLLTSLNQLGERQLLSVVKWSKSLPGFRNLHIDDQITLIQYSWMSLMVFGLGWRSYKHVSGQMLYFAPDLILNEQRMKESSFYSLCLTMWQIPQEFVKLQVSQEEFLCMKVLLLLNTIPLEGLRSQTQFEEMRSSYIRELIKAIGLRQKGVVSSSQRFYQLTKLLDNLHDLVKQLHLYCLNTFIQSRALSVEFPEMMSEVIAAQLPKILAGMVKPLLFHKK
Chain of Thyrotropin-releasing hormone receptor (Homo sapiens) (P34981 whole entry, looked up): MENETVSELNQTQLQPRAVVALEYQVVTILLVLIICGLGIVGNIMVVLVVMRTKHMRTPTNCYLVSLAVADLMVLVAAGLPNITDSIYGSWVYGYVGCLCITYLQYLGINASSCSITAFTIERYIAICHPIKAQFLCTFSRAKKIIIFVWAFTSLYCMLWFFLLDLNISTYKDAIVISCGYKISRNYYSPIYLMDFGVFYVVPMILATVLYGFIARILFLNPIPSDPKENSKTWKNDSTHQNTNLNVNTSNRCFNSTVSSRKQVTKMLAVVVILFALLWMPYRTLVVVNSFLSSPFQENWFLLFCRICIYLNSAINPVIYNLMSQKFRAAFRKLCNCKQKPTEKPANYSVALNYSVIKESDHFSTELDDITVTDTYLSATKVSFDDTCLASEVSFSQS
Chain of Acetylcholinesterase (Homo sapiens) (P22303 whole entry, looked up): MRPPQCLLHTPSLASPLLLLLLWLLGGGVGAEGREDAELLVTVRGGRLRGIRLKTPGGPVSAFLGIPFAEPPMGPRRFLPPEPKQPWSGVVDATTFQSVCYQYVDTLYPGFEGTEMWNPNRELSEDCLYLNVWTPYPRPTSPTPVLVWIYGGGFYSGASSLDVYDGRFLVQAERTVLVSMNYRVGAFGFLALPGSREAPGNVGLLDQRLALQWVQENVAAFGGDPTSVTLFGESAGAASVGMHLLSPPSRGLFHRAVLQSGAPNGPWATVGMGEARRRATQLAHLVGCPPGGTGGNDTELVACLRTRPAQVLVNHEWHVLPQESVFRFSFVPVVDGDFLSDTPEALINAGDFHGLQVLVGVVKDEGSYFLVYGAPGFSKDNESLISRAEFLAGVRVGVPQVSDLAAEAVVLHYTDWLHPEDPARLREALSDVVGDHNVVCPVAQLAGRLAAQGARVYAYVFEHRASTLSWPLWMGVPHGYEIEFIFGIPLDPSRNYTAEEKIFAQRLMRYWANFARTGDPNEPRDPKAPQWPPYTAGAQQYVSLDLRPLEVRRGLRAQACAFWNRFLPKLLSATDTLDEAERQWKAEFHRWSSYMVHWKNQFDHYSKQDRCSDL
Chain of Nuclear receptor subfamily 1 group I member 2 (Homo sapiens) (O75469 whole entry, looked up): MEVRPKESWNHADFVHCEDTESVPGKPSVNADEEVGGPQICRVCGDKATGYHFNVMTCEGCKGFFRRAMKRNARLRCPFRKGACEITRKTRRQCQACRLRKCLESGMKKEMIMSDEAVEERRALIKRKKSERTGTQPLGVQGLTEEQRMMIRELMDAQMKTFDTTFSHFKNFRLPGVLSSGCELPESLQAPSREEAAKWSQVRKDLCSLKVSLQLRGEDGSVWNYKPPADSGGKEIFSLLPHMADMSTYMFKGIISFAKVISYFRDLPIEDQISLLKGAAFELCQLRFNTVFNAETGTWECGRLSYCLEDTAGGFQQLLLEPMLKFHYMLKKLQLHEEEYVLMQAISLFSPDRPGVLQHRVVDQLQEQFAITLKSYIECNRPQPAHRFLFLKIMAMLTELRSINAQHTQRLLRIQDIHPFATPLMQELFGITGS
Chain of Nuclear receptor subfamily 1 group I member 2 (Rattus norvegicus) (Q9R1A7 whole entry, looked up): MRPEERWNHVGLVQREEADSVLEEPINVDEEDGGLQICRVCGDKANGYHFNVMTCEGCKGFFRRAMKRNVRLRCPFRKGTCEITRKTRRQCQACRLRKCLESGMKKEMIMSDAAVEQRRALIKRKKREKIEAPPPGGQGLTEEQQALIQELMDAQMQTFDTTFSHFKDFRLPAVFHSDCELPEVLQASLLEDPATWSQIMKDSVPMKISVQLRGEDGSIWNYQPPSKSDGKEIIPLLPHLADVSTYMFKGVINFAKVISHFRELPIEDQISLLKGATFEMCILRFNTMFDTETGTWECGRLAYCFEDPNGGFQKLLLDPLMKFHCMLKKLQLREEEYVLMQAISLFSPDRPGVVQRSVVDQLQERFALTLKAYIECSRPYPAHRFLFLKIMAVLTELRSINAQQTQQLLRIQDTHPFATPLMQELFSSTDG

With `COC(=O)C1(O)c2ccccc2-c2ccccc21`, the Potency result in [1], in experiment [2], in experiment [3], in experiment [4], in experiment [5] and in [7] was “inactive” throughout. The Potency result in [9], in [10], in experiment [11], in experiment [12], in experiment [13] and in experiment [14] was “inactive” throughout. Also, the result in [6] and in [8] was inactive.
Turning to `CCOC(=O)c1cn2nc(OP(=S)(OCC)OCC)cc2nc1C`, the Potency result in [1], in experiment [2], in [4], in [5], in [9] and in experiment [10] was “inactive” in each case. Also, the Potency entry in experiment [12] and in [13] was “inactive” throughout. The Potency in experiment [15] was 30.6 µM (active); in experiment [14], 35.6 µM (active).
`CC(C)(C)NCC(O)c1cc(Cl)c(N)c(C(F)(F)F)c1` (stereo not given): the Potency result in experiment [2], in experiment [16], in [17], in experiment [3], in experiment [4] and in experiment [5] was “inactive” each time. The Potency entry in experiment [7], in [10], in [12], in experiment [15], in experiment [20] and in [14] was “inactive” each time. In addition, the result in experiment [6], in experiment [8] and in experiment [19] was inactive. Further, the max activation in [18] is 8.47%.
Regarding `Cc1nc2ccccc2c(=O)n1-c1ccccc1Cl`, the Potency entry in experiment [2], in experiment [17], in experiment [3], in [4], in experiment [5] and in [7] was “inactive” each time. Moreover, the Potency result in experiment [10], in [12] and in experiment [14] was “inactive” each time. Moreover, the outcome in [6] and in experiment [8] was inactive. For the same molecule, the figures for the Potency in experiment [11], in experiment [13] and in experiment [15] were 26.7 µM (active), 26.7 µM (active) and 21.2 µM (active), respectively.
`COc1ccc2c(c1OC)C(=O)O[C@H]2[C@@H]1c2cc3c(cc2CCN1C)OCO3`: the Potency entry in [2], in experiment [16], in experiment [17], in experiment [3], in experiment [4] and in [5] was “inactive” throughout. For the same molecule, the Potency result in [7], in experiment [10] and in experiment [12] was “inactive” each time. For the same molecule, the outcome in experiment [6] and in [8] was inactive. Further, the Potency in experiment [11] and in experiment [13] was 11.9 µM (active) throughout.
Regarding `OCCSSCCO`, the Potency entry in experiment [1], in [2], in [3], in experiment [4], in experiment [5] and in experiment [7] was “inactive” each time. In addition, the Potency entry in [9], in experiment [10], in [11], in [12], in [13] and in [15] was “inactive” in each case. For the same molecule, the Potency result in experiment [14] is “inactive”. Moreover, in [8], the result was inactive.
Turning to `CON(C)C(=O)Nc1ccc(Cl)cc1`, the Potency entry in experiment [1], in [2], in experiment [3], in experiment [4], in [5] and in experiment [9] was “inactive” throughout. Also, the Potency entry in experiment [10], in experiment [11], in [12], in experiment [13] and in [14] was “inactive” each time. In addition, the result in experiment [6] was inactive. Moreover, the Potency in experiment [15] is 48.6 µM (active).
Consider `CCCCC(CC)COC(=O)c1c(Br)c(Br)c(Br)c(Br)c1C(=O)OCC(CC)CCCC` (stereo not given), for which the Potency entry in [1], in experiment [16], in experiment [17], in experiment [3], in experiment [4] and in experiment [5] was “inactive” each time. For the same molecule, the Potency result in [7], in experiment [9], in experiment [10], in experiment [11], in experiment [12] and in experiment [13] was “inactive” throughout. Further, the Potency entry in experiment [14] was “inactive”. Besides, the result in experiment [6] and in experiment [8] was inactive. Besides, in experiment [15], the Potency was 16.8 µM (active).

Source of the values: PubChem BioAssay (Tox21).
